Source: PubChem BioAssay (National Center for Advancing Translational Sciences (NCATS))
Only a selection was taken, and hits are over-represented in it overall.
Pf Dd2 inh: qHTS Primary assay for Inhibitors of Plasmodium falciparum Dd2 growth in vitro. 4.3% of 120,000 active. P. falciparum Dd2 growth, SYBR Green, 72 h. AID 1347417, 2020. Potency, µM (doses to about 28.9 µM), for inactives: at the top dose activity, negative = inhibition, actives largely listed as inhibitors; active means well fitted inhibition curve with a large enough effect;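 further: plate controls were DMSO vehicle for no effect and reference drug for full effect; nearly all actives have a fitted effect of over 65% in size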
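Infected erythrocytes (Dd2, 0.3% parasitemia, 2.5% hematocrit final) are added to compound in RPMI-1640/Albumax II medium, grown 72 h at 37C in low oxygen, then lysed with saponin/Triton-X containing SYBR Green and read by fluorescence.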
Active calls of the source: *; i = inactive; [ ] = another dose, or the depositor's remark. Potency means the concentration at half of the fitted maximal effect.

SMILES | Pf Dd2 inh
COCc1noc([C@@H]2CN(C(=O)C3(C)CCCCC3)C[C@H]2CO)n1 | -3%
CCCNC(=O)CN1C(=O)c2c(c3ccccc3n2C)C1c1ccc(OC)cc1 (configuration not stated) | 9%
CCCCc1ncc(CN2CCN(C3CCCC3)C(CCO)C2)[nH]1 (configuration not stated) | -20%
COCc1nc(C2CC(N)C2)cc(N(C)CCN2CCCCC2=O)n1 (configuration not stated) | -8%
O=C(Cc1c[nH]c2ccccc12)NC1CCCc2c1[nH]c1ccc(F)cc21 (configuration not stated) | 13µM*
COc1cccc(-c2cc3c(ccn3Cc3cccnc3)c(C3=CCOCC3)n2)c1OC | -5%[44.1 µM]
O=C(c1cc2cc(F)ccc2[nH]1)N1CCC(CO)(CCCc2ccccc2)CC1 | -13%
CC(=O)Nc1ccc2c(c1)nc1n2[C@@H](CNC(=O)c2ccccc2)COC1 | -15%[44.1 µM]
Cc1nc(C)c(C(=O)N2CCC(N3C(=O)C4(CCCCC4)C3c3ccccc3)CC2)s1 (configuration not stated) | 13µM*
COCC1CN(Cc2cccc3[nH]ccc23)CC12CCNCC2 (configuration not stated) | i
C[C@H]1[C@@H]2[C@@H](O)C([C@H](C)C(=O)NCc3ccc(F)cc3)CC[C@@]2(C)CC[C@@H]1NC(=O)C1CCCCC1 (some centres not stated) | i
COc1ccc(-c2cc(C(F)(F)F)n3nc(C(=O)Nc4cccc(Cl)c4C)cc3n2)cc1 | 39%
Cn1cc(CN2CCNc3cnc(-c4ccccc4)cc3C2)cn1 | -17%[44.1 µM]
CN1CCC2(CC1)CNCc1ccccc1O2 | i
O=C(c1ccccc1Br)N1CCN(c2cc(-c3ccc(Cl)cc3)[nH]n2)CC1 | i
COc1ccc(C(=O)Nc2ccc3nc4c(c(Nc5ccc(OC)c(OC)c5)c3c2)CCCC4)c(OC)c1 | -8%
CC(CCc1ccco1)NC(=O)CN1CCCc2nc(-c3ccccc3)ncc2C1=O (configuration not stated) | -12%
COCCNc1sc(S(=O)(=O)c2ccc(C)cc2)nc1S(=O)(=O)c1ccc(C)cc1 | -16%
O=C(N[C@@H]1COCC[C@@H]1OCc1ccccc1)c1ccc2ncsc2c1 | 24%
COc1ccc2[nH]c(C(=O)N3C[C@@H](C(N)=O)[C@H](c4n[nH]c(C)n4)C3)cc2c1 | 9%
CC(C)c1cc(C(=O)NCCc2noc(C3CCCO3)n2)nc2ncnn12 (configuration not stated) | 4%
CCOC(=O)c1c(C)oc2nc(C)nc(NCCCN3CCN(c4ccccc4)CC3)c12 | -13%
CCOc1ccc(-c2[nH]ncc2CNC(=O)c2ccc(N(C)C)cc2)cc1 | -10%
COc1nc2c(cc1CNC(=O)c1cnc(C)nc1)C(=O)N(C1CCCC1)C2 | -3%
O=C(CCC1CCCC1)N1CCc2c([nH]c3ccccc23)C1c1ccc(F)cc1 (configuration not stated) | 11µM*
SMILES | Pf Dd2 inh
O=C1NCCCCCCN(S(=O)(=O)c2ccccc2)[C@H]2CCC[C@@H]12 | -10%
CC(=O)N1CCC2(CC1)CC(N(Cc1ccc(F)cc1)C1CC1)CCO2 (configuration not stated) | 9%
CN(CC1(C)CCOCC1)C(=O)c1nccc2ccccc12 | -4%
O=C1[C@H]2CN(Cc3ccc(C(F)(F)F)cc3)C[C@H]2C(=O)N1Cc1ccc2c(c1)OCO2 | -18%
COC(=O)c1nc2n(n1)C(c1cc(OC)ccc1OC)C=C(c1ccc(Br)cc1)N2 (configuration not stated) | 11%
Cc1ccc2c(c1)c(=O)c(C(=O)c1ccncc1)cn2CC(=O)Nc1ccccc1Cl | i
COc1ccc(C(CC(=O)N2CCCC2)c2c[nH]c3ccccc23)cc1 (configuration not stated) | -7%
CNC(=O)C1CCN(C(=O)c2ccc(-c3ncc4cnc(-c5ccccc5)cn34)cc2)CC1 | i
COc1cc(CNC(=O)c2cc3cn(C(C)C)cc3s2)cc(OC)c1 | 13µM*
CCc1ccc(NC(=O)Cn2cccc2-c2nc(-c3ccc(OC)c(F)c3)no2)cc1 | 2µM*
O=C(O)c1cc2c(s1)CN(C1CCCC1)C2 | -3%
CC(=O)N1CC2(CCCN2Cc2cccc(C(N)=O)c2)Cc2ccccc21 (configuration not stated) | -5%
COc1ccc(C(=O)N2CCC(c3nn(-c4ccc(Cl)cc4)c(=O)[nH]3)CC2)cc1 | -14%
CCOc1ccc(-c2nonc2NC(=O)c2ccc(C)cc2)cc1OCC | 2µM*
O=C(c1ccccc1Cl)N1CC(c2nc(CCc3ccccc3)no2)C1 | -11%
CNC(=O)N1CCC(C2CCN(C(=O)c3c(F)cccc3Cl)C2)CC1 (configuration not stated) | -5%
COc1cc(NC(=O)N[C@H]2CO[C@H]3[C@@H]2OC[C@@H]3Nc2nccc(-c3ccc(N(C)C)cc3)n2)cc(OC)c1 | 13µM*
CSc1ccc(-c2cccc(CN)c2)cc1 | 10µM*
CCC1Oc2ccc(NC(=O)c3ccc4c(c3)OCO4)cc2CN(Cc2ccccc2)C1=O (configuration not stated) | -8%
O=C(CC1CCCC1)N1CCC2(CC1)CC(N(Cc1ccc(F)cc1)C1CC1)CCO2 (configuration not stated) | 7.9µM*
O=C1[C@@H]2C[C@@H](CN2Cc2cccc(Cl)c2)Oc2ccccc2N1CC1CC1 | -11%[44.1 µM]
COC[C@@H]1CN(C(=O)CCn2cc(C)cn2)C[C@H]1c1ccncc1 | 20%
COCCN1C(=O)[C@@H]2C[C@@H](CN2C(=O)c2ccccc2)Oc2ccccc21 | 14%[44.1 µM]
Cc1ccc(Cn2cc(C(=O)c3ccc4c(c3)OCO4)c(=O)c3cc(C)ccc32)cc1 | 10µM*
CCN(Cc1ccccc1)C(=O)Cn1nc2n(c1=O)CCCCC2 | -7%
SMILES | Pf Dd2 inh
Cc1nn2c(c1-c1ccccc1-c1ccccc1)N(C(=O)c1cccnc1)CCC2 | i
CCc1ccc(S(=O)(=O)c2nnn3c2nc(N2CCC(C(N)=O)CC2)c2cc(Cl)ccc23)cc1 | i
CCOC(=O)c1c(NC(=O)c2ccc(S(=O)(=O)N3CCC(C)CC3)cc2)sc2c1CCN(C)C2 | 8.9µM*
CCCCNC(=O)CC(c1ccc(OC)cc1OC)c1c[nH]c2c(CC)cccc12 (configuration not stated) | i
Cn1nc(C2CCCN2)c2c(C(=O)NCC(F)(F)F)cc(C3CC3)nc21 (configuration not stated) | -14%
O=C(c1ccc(Cl)cc1)N1CCOCC2(C1)CN([S+](=O)([O-])c1ccccc1)C2 | 41%[44.1 µM]
CCCNC(=O)N1CCCC(c2nc(CCOCC3CC3)no2)C1 (configuration not stated) | i
COc1ccc(C2(CNC(=O)C[C@H]3NC(=O)c4ccccc4NC3=O)CCOCC2)cc1 | -3%
COCCn1nc2n(c1=O)CCN(S(=O)(=O)c1ccc3c(c1)CCC3)CC2 | 4%
Cc1cc(-c2nc(-c3c(C)noc3C)cc3cc(C)oc23)ccn1 | 11µM*
COc1ccc(S(=O)(=O)N2CCC3(CC2)CC(OCC2CC2)CCO3)cc1 (configuration not stated) | 3.5µM*
Cc1ccccc1NC(=O)CN1C(=O)C(c2ccccc2)=NC12CCCCC2 | i
Cc1nc2c(c(-c3ccc(O)cc3)n1)CN(Cc1ccccn1)CCC2 | i
COc1ncccc1-c1nccn2c(C3CN(Cc4c[nH]c5ccccc45)C3)ncc12 | 3.5µM*
Cc1ccc(C)c(NC(=O)c2nnn(CC(=O)Nc3cccc(C)c3C)c2N)c1 | 2%
CCOc1cc(=O)n2c(c1C(=O)Nc1cccc(C)c1)CCCC2 | 22%
